Data on 7 compounds can be found in PubChem BioAssay (NCATS).

Test [1] can be described thus: Cell Viability - H-4-II-E (AID 543).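 Note: cells exposed to compound for 40 hours; % is set by controls: 0 for no effect and ±100 for the full control effect; nearly all actives have a fitted effect of over 35% in size.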 Put shortly: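 Cells seeded at 1500 per well and rested 5 hr; compounds added; 40 hr incubation at 37 °C; CellTiter-Glo added, 20 min at room temperature; luminescence read. Hill-equation fits gave AC50.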
Test [2] can be described thus: Cell Viability - SH-SY5Y (AID 544).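 Note: cells exposed to compound for 40 hours; nearly all actives have a fitted effect of over 55% in size.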 Particulars: SH-SY5Y neuroblastoma cell viability; viability change, negative = cytotoxic: at 92.2 µM (top of the series). Put shortly: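 Cells were plated at 1500 per well and allowed 5 hr at 37 °C. Compounds were added across a concentration range and incubated 40 hr at 37 °C. CellTiter-Glo was added for 20 min at room temperature before luminescence reading.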

A short description of test [3]: Cellular Toxicity (caspase-3) Jurkat (AID 655).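 Note: cells exposed to compound for 16 h at 37 °C before reading.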 Particulars: Jurkat caspase-3 activation, luminescence; caspase-3 activation: at 92.2 µM (top of the series), DMSO = 0%, tamoxifen = 100%. Put shortly: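 Jurkat cells (5000/well) in complete medium were treated with compounds for 16 hr at 37 °C, then Caspase-Glo 3/7 luminescence was read after 20 min at room temperature. Data normalized to DMSO (basal) and 100 uM tamoxifen (100%); AC50 from Hill fit.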

Test [4] in a line: Cell Viability - LYMP2-001 (AID 921). Note: nearly all actives have a fitted effect of over 70% in size. Note: potency is the fitted concentration of half-maximal effect. The essentials:
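Human lymphoblastoid cells (Coriell), 2500 per well, were preincubated 5 hr at 37 C, then exposed to compounds in complete medium for 24 hr at 37 C. Cellular ATP was read by CellTiter-Glo luminescence; AC50 from Hill fits of concentration-response data.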

Test [5] in a line: MultiTox-Fluor Cytotoxicity Assay - LYMP1-003 - Live Cells (AID 962).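 Note: cells exposed to compound for 16 hours at 37 °C; 0% = DMSO only and full loss = 92 µM tetraoctylammonium bromide; cytotoxic hits lower the live-cell protease signal.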 Put shortly: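 Acute cytotoxicity is scored as a drop in live-cell protease activity in human lymphoblastoid LYMP1-003 cells after 16 hr compound exposure at 37 C. AC50 values come from Hill-equation modelling of concentration-response data.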
Test [6] can be described thus: Cell Viability - LYMP2-004 (AID 966). Note: nearly all actives have a fitted effect of over 65% in size. Note: potency is the fitted concentration of half-maximal effect. The essentials:
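qHTS cytotoxicity: human lymphoblastoid line, 24 hr compound treatment, 37 C, complete medium. Viability read as cellular ATP via luciferase luminescence; tetraoctylammonium bromide served as positive control.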

The nature of test [7]: Cell Viability - LYMP2-015 (AID 971). Note: nearly all actives have a fitted effect of over 55% in size. Note: potency is the fitted concentration of half-maximal effect. Put shortly:
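Cells are seeded at 2500 per well and incubated 5 hr at 37 C. Compounds are added across a concentration series for 24 hr at 37 C. CellTiter-Glo is added, and luminescence is read after 30 min at room temperature.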

Test [8] is described as follows: Cell Viability - LYMP2-019 (AID 973). Note: nearly all actives have a fitted effect of over 55% in size. Note: potency is the fitted concentration of half-maximal effect. The essentials:
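Cytotoxicity is scored as a concentration-dependent drop in cellular ATP after cells (2500/well) receive compound for 24 hr at 37 C. Tetraoctylammonium bromide serves as positive control.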

Test [9] is described as follows: Cell Viability - LYMP2-021 (AID 974).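 Note: compound exposure lasts 24 hours at 37 °C; nearly all actives have a fitted effect of over 55% in size.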 Note: potency is the fitted concentration of half-maximal effect. Put shortly: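 Loss of cellular ATP, measured with a luciferase-based CellTiter-Glo readout, serves as the toxicity signal in human lymphoblastoid cells treated for 24 hours at 37 C. Potency is reported as AC50 from a standard Hill model.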
Test [10] is described as follows: Cell Viability - LYMP2-025 (AID 976).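 Note: plate controls were DMSO only for no effect and tetraoctylammonium bromide control for full effect.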 The essentials:
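Acute cytotoxicity is scored as a concentration-dependent fall in intracellular ATP, measured by luciferase luminescence, in human lymphoblastoid LYMP2-025 cells exposed to compound for 24 hours at 37 C. AC50 values come from standard Hill fits.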

The nature of test [11]: Cell Viability - LYMP2-006 (AID 978). Note: % is set by controls: 0 for no effect and ±100 for the full control effect; nearly all actives have a fitted effect of over 60% in size. The essentials: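 Human lymphoblastoid cells, 2500 per well, were preincubated 5 hr at 37 C, then exposed to compounds for 24 hr at 37 C in complete medium. Viability was read as intracellular ATP by CellTiter-Glo luminescence; AC50 from Hill-equation fits of qHTS concentration-response data.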
Test [12] can be described thus: Cell Viability - LYMP2-007 (AID 979).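 Note: cells exposed to compound for 24 h before reading; nearly all actives have a fitted effect of over 60% in size.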 Note: potency is the fitted concentration of half-maximal effect. Put shortly:
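Cells are seeded at 2500 per well and rested 5 hr. Compounds are then added over a concentration series for 24 hr at 37 C. CellTiter-Glo is added for 30 min at room temperature before luminescence reading.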

Test [13] is described as follows: Cell Viability - LYMP2-014 (AID 983).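 Note: plate controls were DMSO only for no effect and 92 µM tetraoctylammonium bromide for full effect; nearly all actives have a fitted effect of over 50% in size.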 The essentials: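 Cells are plated at 2500/well and left 5 hr at 37 C. Compounds are added across a concentration range and incubated 24 hr at 37 C in complete medium. CellTiter-Glo is added, and luminescence is read after 30 min at room temperature.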
Test [14] can be described thus: Cell Viability - LYMP2-018 (AID 985).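 Note: compound exposure lasted 24 hr at 37 °C; nearly all actives have a fitted effect of over 50% in size.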 Note: potency is the fitted concentration of half-maximal effect. The essentials: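 Seed 2500 lymphoblastoid cells per well, incubate 5 hr at 37 C, add compound and incubate 24 hr at 37 C, add CellTiter-Glo, wait 30 min at room temperature, then read luminescence.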
Test [15] can be described thus: Cell Viability - LYMP2-020 (AID 986). Note: nearly all actives have a fitted effect of over 55% in size. Note: potency is the fitted concentration of half-maximal effect. Put shortly:
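Seed 2500 cells per well and incubate 5 hr at 37 C. Add compounds at a concentration series and incubate 24 hr at 37 C. Add CellTiter-Glo, wait 30 min at RT, read luminescence, and fit a Hill curve for AC50.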

Test [16] in a line: Cell Viability - LYMP2-022 (AID 987).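 For viability change, negative = cytotoxic: 0% = DMSO alone and full effect = tetraoctylammonium bromide at 92 µM.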 Note: nearly all actives have a fitted effect of over 55% in size. Note: potency is the fitted concentration of half-maximal effect. Put shortly: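 Cells were seeded at 2500 per well, rested 5 hr at 37 C, and treated with titrated compounds for 24 hr at 37 C. Cellular ATP was then quantified by luciferase luminescence, and AC50 values were derived from Hill-modelled concentration-response curves.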
The nature of test [17]: Cell Viability - LYMP2-026 (AID 989). Note: % is set by controls: 0 for no effect and ±100 for the full control effect; nearly all actives have a fitted effect of over 50% in size. Put shortly: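 Cells are seeded at 2500 per well and held 5 hr at 37 C. Compounds are added in concentration series for 24 hr, then CellTiter-Glo reagent is applied and luminescence read.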
The nature of test [18]: Cell Viability - LYMP1-002 - Assay at 40 hr (AID 994).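 Note: 0% = DMSO only and full inhibition = 92 µM tetraoctylammonium bromide; nearly all actives have a fitted effect of over 60% in size.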 Put shortly: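 Cells are plated at 2500 per well and rested 5 hr at 37 C. Compounds are added and incubated 40 hr at 37 C. CellTiter-Glo reagent is added for 30 min at room temperature before luminescence is read.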
Test [19] in a line: qHTS assay for small molecule agonists of retinoid X receptor alpha signaling (AID 588544). Conditions: HEK293T RXRa-UAS-bla, beta-lactamase reporter, 18 h; 530 nm emission. (In general: qHTS replaces the single test concentration by a dilution series.)
Test [20] in a line: qHTS assay for small molecule antagonists of the retinoid-related orphan receptor gamma (ROR-gamma) signaling pathway - cell viability counter screen (AID 720652; active = well fitted curve in the direction sought with a large enough effect in the repeat runs; an effect the other way counts as inactive or inconclusive;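 note: CHO reporter cells with doxycycline-induced ROR-gamma expression; compound exposure lasted 16 hr before ATP read; % is set by controls: 0 for no effect and ±100 for the full control effect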). The essentials: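 Steps: seed CHO cells bearing TET-inducible ROR and ROR response element-luciferase; rest 5 hr at 37 C; add compound, then doxycycline; incubate 16 hr; add CellTiter-Glo and read luminescence as ATP-based viability.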

“And” between values parts separate entries of the source, which are not always exact repeats. Identical values can stand only once. Results filed as inconclusive are left out. The source made the active and inactive calls. Unless noted, calls come from the whole dose curve; as a rule, active = well fitted curve in the direction sought with a large enough effect; inconclusive = small, poorly fitted or top-dose-only effect, or another doubt; inactive = no such curve, though single readings can be large; an effect the other way counts as inactive or inconclusive.

With `Oc1ccc(Cl)c(Cl)c1Cl`, the Potency result in test [1], in [2], in test [4], in test [6], in [7] and in [8] was “inactive” each time. For the same compound, the Potency entry in [9], in [10], in test [11], in [12], in test [13] and in [14] was “inactive” in each case. Also, the Potency result in test [15], in test [16], in [17], in test [18] and in [20] was “inactive” throughout. For the same compound, the caspase-3 activation in test [3] was 0.688% (inactive). The call in test [5] was inactive. Further, the max response in test [19] is -5.29%.

With `O=c1ccc(=O)[nH][nH]1`, the Potency entry in test [1], in test [2], in test [4], in test [6], in [7] and in test [8] was “inactive” each time. For the same compound, the Potency entry in [9], in test [10], in [11], in test [12], in [13] and in test [14] was “inactive” each time. For the same compound, the Potency entry in test [15], in test [16], in test [17], in test [18] and in [20] was “inactive” throughout. In addition, in test [3], the caspase-3 activation was 1.49% (inactive). In test [5], the compound was classed as inactive. For the same compound, the max response in [19] was -8.67% and -14.6%.

Turning to `Cc1ccc(N)cc1C`, the Potency result in test [1], in test [2], in [4], in test [6], in test [7] and in test [8] was “inactive” each time. For the same compound, the Potency result in test [9], in test [10], in [11], in test [12], in test [13] and in test [14] was “inactive” throughout. Also, the Potency result in test [15], in test [16], in test [17], in [18] and in test [20] was “inactive” each time. Moreover, the caspase-3 activation in test [3] was 0.158% (inactive). In [5], the compound was called inactive. The max response in [19] was -0.563%.

On to `C=CCCl`, for which the Potency result in test [1], in test [2], in [4], in [6], in test [7] and in test [8] was “inactive” each time. Also, the Potency entry in test [9], in test [10], in [11], in test [12], in [13] and in [14] was “inactive” each time. The Potency entry in test [15], in test [16], in [17], in test [18] and in [20] was “inactive” each time. In addition, the caspase-3 activation in test [3] is 0.433% (inactive). In test [5], the compound was classed as inactive. In addition, the max response in test [19] is -13.3%.

As for `CC(C#N)CCC#N` (centres undefined), the Potency entry in test [1], in test [2], in [4], in test [6], in test [7] and in test [8] was “inactive” each time. The Potency entry in test [9], in [10], in [11], in test [12], in [13] and in test [14] was “inactive” throughout. The Potency result in test [15], in test [16], in test [17], in test [18] and in [20] was “inactive” throughout. Also, in test [3], the caspase-3 activation was 0.213% (inactive). For the same compound, in [5], the outcome was inactive. Moreover, the max response in test [19] is -11.4%.

For the compound `CCCCOC(=O)c1ccccc1N`, the Potency entry in test [1], in [2], in [4], in test [6], in test [7] and in test [8] was “inactive” in each case. The Potency entry in test [9], in test [10], in [11], in test [12], in test [13] and in test [14] was “inactive” each time. The Potency entry in test [15], in test [16], in test [17], in [18] and in test [20] was “inactive” each time. The caspase-3 activation in test [3] was 1.19% (inactive). In addition, the result in test [5] was inactive. The max response in test [19] was -10.9%.

For the compound `OC[P+](CO)(CO)CO`, the Potency entry in test [2], in [18] and in [20] was “inactive” in each case. The caspase-3 activation in test [3] is 16.2% (inactive). Moreover, the Potency in [4] is 15.8 µM (active); in test [6] it was 20 µM (active); in test [7] it was 15.8 µM (active); in [8], 15.8 µM (active); in test [9], 12.6 µM (active); in [12], 15.8 µM (active). Besides, the Potency in test [14] is 7.94 µM (active); in test [15], 12.6 µM (active); in test [16], 12.6 µM (active). In addition, the call in test [5] was inactive.
